The list is not random: actives were taken first. Their share in the collection is about 5.3%.
Six1-Eya2 inh = Six1/Eya2 interaction inhibition | 360,000 compounds, 0.56% hits | AlphaScreen GST-Six1/His-Eya2 binding, biochemical; hits give low values | AID 651725 | activity change, % (no concentration beside the values); in the data active means activity change below about -65%; inconclusive means mostly about -30% to -63%; further: on the % scale 0 is the no-effect control and ±100 the full control effect
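Six1/Eya2 binding was read as AlphaScreen signal after compounds were pinned into GST-Six1 plus His-tagged Eya2 (5X stock 250/500 nM) in pH 8.0 Tris/NaCl/TCEP buffer, beads added, then incubated 1 h, 37 C, dark.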
CtBP-E1A blk = inhibitors of CtBP/E1A interaction; activity change, % (no concentration beside the values); 340,000 compounds, 0.49% hits; AID 651724; AlphaScreen GST-E1A/His-CtBP binding, 1536-well; hits give low values; in the data active means activity change below about -65%; inconclusive means mostly about -30% to -63%; further: on the % scale 0 is the no-effect control and ±100 the full control effect
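In 5 uL wells, 23 nL compound meets equimolar GST-E1A and His-CtBP (5X stock 125 nM each) for 2 h, 37 °C. Beads (5X, 50 ug/mL) then 1 h, 37 °C, dark.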
HP1b chromo inh = blocks HP1-beta chromodomain binding to methylated histone tails | 390,000 compounds, 0.56% hits | AID 540317 | Potency, µM (top dose mostly 114 µM), for the others: at the top dose activity change, negative = inhibition, hits mostly inhibitors | P83916 | AlphaScreen HP1-beta / biotin-H3K9me3 peptide binding; further: potency means the concentration at half of the fitted maximal effect; nearly all actives have a fitted effect of over 70% in size
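Compound inhibition of the preformed complex between 50 nM HP1-beta and 50 nM biotinylated H3K9me3 peptide was read by AlphaScreen. Buffer was PBS pH 7.4 with 0.01% Tween-20. Incubations ran 30 min at room temperature, with 10 ug/mL donor/acceptor beads.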
BAZ2B block = BAZ2B (human) inhibition | Potency, µM (highest dose often 114 µM), inactives show at the top dose activity change, negative = inhibition, actives largely listed as inhibitors | Q9UIF8 | AID 504333 | 360,000 compounds, 4.4% hits | AlphaScreen BAZ2B-H3K14Ac peptide displacement; further: potency means the concentration at half of the fitted maximal effect; on the % scale 0 is the no-effect control and ±100 the full control effect; nearly all actives have a fitted effect of over 60% in size
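AlphaScreen displacement of biotin-H3(5-23)K14Ac peptide (50 nM final) from BAZ2B (50 nM final) in PBS pH 7.4, 0.01% Tween-20; complex preformed 30 min RT, then compounds (top 110 uM) 30 min RT, beads 20 min dark.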
JMJD2A Tudor inh = blocks the human JMJD2A Tudor domain. 390,000 compounds, 4.4% hits. Potency, µM (series often up to 114 µM), for inactives: at the highest dose activity change, negative = inhibition, most hits filed as inhibitors. AlphaScreen JMJD2A-Tudor / H3K4me3 peptide binding. O75164; further: potency means the concentration at half of the fitted maximal effect; on the % scale 0 is the no-effect control and ±100 the full control effect; nearly all actives have a fitted effect of over 50% in size
TDP1 inh = inhibitors of human tyrosyl-DNA phosphodiesterase TDP1. recombinant TDP1, AlphaScreen DNA substrate cleavage. Potency, µM (top dose mostly 130 µM), for the others: top-dose activity change, negative = inhibition, actives largely listed as inhibitors. Q9NUW8. 350,000 compounds, 0.28% hits; further: potency means the concentration at half of the fitted maximal effect; on the % scale 0 is the no-effect control and ±100 the full control effect; nearly all actives have a fitted effect of over 40% in size
Target sequence (Q9NUW8 whole entry, looked up): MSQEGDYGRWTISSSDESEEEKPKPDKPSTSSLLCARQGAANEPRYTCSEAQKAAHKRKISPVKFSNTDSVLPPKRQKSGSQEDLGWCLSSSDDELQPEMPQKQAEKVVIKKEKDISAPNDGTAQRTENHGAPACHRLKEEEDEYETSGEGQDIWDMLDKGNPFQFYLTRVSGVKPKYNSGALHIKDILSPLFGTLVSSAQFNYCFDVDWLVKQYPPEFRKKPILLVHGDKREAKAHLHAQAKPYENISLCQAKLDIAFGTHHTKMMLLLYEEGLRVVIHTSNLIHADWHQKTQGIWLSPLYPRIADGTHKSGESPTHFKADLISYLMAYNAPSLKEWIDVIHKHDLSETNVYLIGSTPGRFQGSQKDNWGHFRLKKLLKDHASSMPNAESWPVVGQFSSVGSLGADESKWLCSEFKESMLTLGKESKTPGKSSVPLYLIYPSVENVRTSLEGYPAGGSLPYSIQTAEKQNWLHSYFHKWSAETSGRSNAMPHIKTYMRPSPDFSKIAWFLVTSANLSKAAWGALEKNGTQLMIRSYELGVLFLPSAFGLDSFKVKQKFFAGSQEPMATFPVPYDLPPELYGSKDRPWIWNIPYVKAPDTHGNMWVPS
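Signal: AlphaScreen proximity between streptavidin donor and anti-FITC acceptor beads on intact substrate. Reaction: Tdp1 1 nM, substrate 15 nM final, 5 min RT after 15 min compound preincubation.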
* marks the source's active call; other numbers are inactive results; ? = inconclusive; / = no result shown; ! = a repeat was not active; [ ] = dose if it differs, or a comment. Unless noted, the call rests on the fitted dose curve; in most records, active means well fitted inhibition curve with a large enough effect; inconclusive means small, poorly fitted or top-dose-only effect; inactive means no such curve, though single readings can be large or run the other way.

SMILES	Six1-Eya2 inh	CtBP-E1A blk	HP1b chromo inh	BAZ2B block	JMJD2A Tudor inh	TDP1 inh
Cc1cc(C)n(CC(O)Cn2c(C)c(C)c3ccccc32)n1 (stereo not drawn)	-10.3	-11.7	?	35.5µM*	3.55µM*	0.0%
COc1ccccc1CNC(=O)CCNS(=O)(=O)c1ccc2c(c1)CCCC(=O)N2	/	/	20.4%	11.5%[57.1 µM]	-3.6%	1.1%
COc1ccc2nc(-c3cccc(F)c3)sc2c1	/	/	/	/	13.8%	/
CCOc1ccccc1NC(=O)C(=O)N/N=C/c1ccc([N+](=O)[O-])cc1	7.5	0.0	27.6%	-9.6%	3.8%	-2.7%
CC1CCN(S(=O)(=O)c2cc(F)ccc2CN2C(=O)c3cccnc3C2=O)CC1	-1.5	/	56.0%	56.2µM*	-2.0%	2.6%
C=CCN1C(=O)C(O)(CC(=O)c2ccc(-n3cccc3)cc2)c2ccccc21 (stereo not drawn)	-9.3	-2.3	?	50.1µM*	?	10.9%
COc1ccc(N2CCN(S(=O)(=O)CCNC(=O)c3ccc(OC(C)C)cc3)CC2)cc1	/	/	22.0%[57 µM]	4.4%	-0.6%	5.3%
CCCCOc1ccc(/C(O)=C2/C(=O)C(=O)N(CCN(C)C)C2c2ccc(O)c(OC)c2)cc1 (stereo not drawn)	2.6	9.4	26.6%	4.3%	-27.9%	4.1%
Cc1ccccc1Cn1c2ccccc2c2cnn(CC(=O)NCC(C)c3ccccc3)c(=O)c21 (stereo not drawn)	/	/	10.8%	3.4%	-11.1%	-2.5%
COc1ccc2oc3cc(NCCN(C)C)ccc3c(=O)c2c1	-70.3*	-74.6*	/	/	/	/
Cc1ccc(Cl)cc1N1CCN(c2nc3ccc(C(=O)c4ccccc4)cc3n3cnnc23)CC1	/	/	11.3%	-22.7%	-20.7%	2.8%
COc1cccc(-c2csc(NC(=O)Oc3ccccc3)n2)c1	-10.9	-8.4	?	?	89.1µM*	-7.9%
C#CCOCCOCCOCCNc1nc(N2CCN(C(=O)[C@H](CCC(=O)O)n3cc([C@@H](N)[C@H](C)CC)nn3)CC2)nc(N2CCN(C(=O)[C@H](CCCCN)n3cc([C@@H](N)CC(N)=O)nn3)CC2)n1	-16.9	-11.4	-14.3%	/	5.62µM*	0.8%
CN(C)c1ccc(N/C=C/C(=O)C(C)(C)C)cc1	?	?	-53.7%	39.8µM*	50.1µM*	9.3%
CCOc1ccc(-c2nnc(SCC(=O)Nc3ccc4c(c3)c3ccccc3n4CC)n2N)cc1	5.6	-1.1	1.9%	70.8µM*	?	-2.9%
Cc1ccc(-n2c(CCc3ccccc3)n[nH]c2=S)cc1C	-14.4	-1.4	6.5%	-31.3%	?	/
CCN(CC)c1ccc(NC(=O)C2CC(=O)N(Cc3ccccc3)C2)cc1 (stereo not drawn)	-10.0	4.2	?	44.7µM*	56.2µM*	2.7%
CCOc1cc(N2CCOCC2)c(OCC)cc1NS(=O)(=O)c1ccc(Cl)s1	-6.6	-13.9	-2.1%	50.1µM*	?	?
COC(=O)C1=C(N)Oc2cc(N(C)C)ccc2C1c1ccccc1OC (stereo not drawn)	?	?	?	39.8µM*	50.1µM*	11.5%
CCOc1cc(/C=C2\SC(=S)N(NC(=O)c3cccnc3)C2=O)ccc1O	?	?	?	10µM*	-34.5%	-2.4%
COc1ccc(OC)c(C2C(C(C)=O)=C(O)C(=O)N2CCN2CCOCC2)c1 (stereo not drawn)	4.3	-2.0	18.3%	13.2%	?	0.0%
COc1ccc(C(=O)NNC(=S)NC(=O)/C=C/c2cccs2)cc1	-1.1	3.3	11.1%	-6.0%	-21.5%	5.6%
COc1cc(OC)c(CN2CCCN(C)CC2)cc1Br	-5.2	0.4	?	79.4µM*	1.41µM*	/
O=C(CCSCc1ccccc1Cl)N1CCN(c2ccc(F)cc2)CC1	/	/	2.7%	-7.4%	-29.7%	7.8%
Cc1ccc(N2CCN(c3nc4ccc(C(=O)c5ccccc5)cc4n4cnnc34)CC2)c(C)c1	/	/	-9.3%	?	-17.2%	5.6%
CC(C)NC(=O)CCCc1ccccc1	6.5	-1.6	20.0%	6.7%	-2.2%	1.9%
Oc1ccc(-c2nc(=S)[nH][nH]2)cc1	4.8	4.2	-32.3%	-18.0%	5.01µM*	-5.5%
CCCN(CCC)CCNC(=O)c1cc2c(=O)n(C)c3ccccc3c2n1C	-2.1	-8.8	14.3%	-0.8%	35.5µM*	4.3%
NNCCc1ccccc1	1.9	-0.9	20.2%	-17.4%	79.4µM*	-5.2%[56.1 µM]
COc1ccc(Br)cc1CN1CCN(Cc2c[nH]c3ccccc23)CC1	-12.7	6.2	?	14.1µM*	2.82µM*	/

High-throughput results from PubChem.
